Results on 27 compounds are retold here after PubChem BioAssay (NCATS).

Test [1] can be described thus: P-glycoprotein substrates identified in KB-3-1 adenocarcinoma cell line, qHTS therapeutic library screen (AID 1346986). Also: nearly all actives have a fitted effect of over 60% in size.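 Also: potency is for cytotoxicity meaning loss of cell viability.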 The note with it: KB-3-1 parental cells viability, CellTiter-Glo, 72 h; series mostly up to 44.5 µM. The essentials:
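Cells seeded 500/well in DMEM/10% FCS; compounds pinned in dose-response; 72 h incubation; CellTiter-Glo added, 5 min, luminescence. KB-8-5-11 run ±tariquidar to test reversal of P-gp resistance.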

A short description of test [2]: P-glycoprotein substrates identified in KB-8-5-11 adenocarcinoma cell line, qHTS therapeutic library screen (AID 1346987). Also: nearly all actives have a fitted effect of over 65% in size. As to activity change, negative = cytotoxicity: % is scaled to controls: 0 for no effect and ±100 for the full control effect. The note with it: KB-8-5-11 (P-gp overexpressing) viability, CellTiter-Glo, 72 h; series mostly up to 44.5 µM. In a few lines:
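KB-8-5-11, a colchicine-selected P-gp-overexpressing KB-3-1 subline, was grown without colchicine for the assay. Cells were seeded at 500 cells/well, dosed in concentration-response and incubated 72 h at 37 degree C, 5% CO2. Viability was read by CellTiter-Glo luminescence.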

Inconclusive results are not listed. Values without a mark were called inactive. Activity calls are given as the source filed them. Calls follow the shape of the dose curve; as a rule, active = well fitted curve in the direction sought with a large enough effect; inconclusive = small, poorly fitted or top-dose-only effect, or another doubt; inactive = no such curve, though single readings can be large; an effect the other way counts as inactive or inconclusive.
Potency is read from the fitted curve at half-maximal effect.

In the case of `CC#CC(=O)N1CCC[C@H]1c1nc(-c2ccc(C(=O)Nc3ccccn3)cc2)c2c(N)nccn12`, the Potency entry in test [1] and in test [2] was “inactive” in each case.
For the compound `CC(CO)C1CCC2(C)CC3C(CO)CC(O)C3C(C)(O)C/C=C/12` (centres undefined), the Potency result in test [1] and in test [2] was “inactive” throughout.
In the case of `CCOCc1cc(OC)c(-c2ccc(C[C@H](NC(=O)c3c(F)cccc3F)C(=O)O)cc2)c(OC)c1`, the Potency result in test [1] and in test [2] was “inactive” in each case.
For the compound `O=C(O)CCCCCC[C@H]1C(=O)NC(=O)N1CC[C@@H](O)C1CCCCC1`, the Potency result in test [1] and in test [2] was “inactive” each time.
Consider `CC(C)(C)c1ccc(S(=O)(=O)Nc2ccc(Cl)cc2C(=O)c2cc[n+]([O-])cc2)cc1`, for which the Potency result in test [1] and in test [2] was “inactive” each time.
With `COc1cc2c(cc1OC)CC(=O)N(CCCNC[C@H]1Cc3cc(OC)c(OC)cc31)CC2`, the Potency result in test [1] and in test [2] was “inactive” each time.
As for `COc1cc(/C=C/C=O)cc(OC)c1O[C@@H]1O[C@H](CO)[C@@H](O)[C@H](O)[C@H]1O`, the Potency entry in test [1] and in test [2] was “inactive” in each case.
On to `COc1c2c(c(C)c3c1C(=O)OC3)O[C@@]1(C)CCC3(C(C)(C)O)OC(=O)CC[C@]3(C)[C@H]1C2` (some centres undefined), for which the Potency result in test [1] and in test [2] was “inactive” each time.
With `CC1(C)CC[C@]2(C(=O)O[C@@H]3O[C@H](CO)[C@@H](O)[C@H](O)[C@H]3O)CC[C@]3(C)C(=CCC4[C@@]5(C)C[C@@H](O)[C@H](O)C(C)(C)C5[C@H](O)C[C@]43C)[C@@H]2[C@@H]1O` (some centres undefined), the Potency result in test [1] and in test [2] was “inactive” throughout.
Turning to `C=C(C(=O)O)[C@H]1C[C@]2(C)[C@@H](O)CC[C@]23O[C@H]1C[C@@H]3C`, the Potency result in test [1] and in test [2] was “inactive” throughout.
Regarding `O=C(NOCC(O)CO)c1ccc(F)c(F)c1Nc1ccc(I)cc1F` (centres undefined), the Potency entry in test [1] and in test [2] was “inactive” in each case.
As to `C[C@H]1C(=O)N2c3ccccc3[C@@]3(O)C[C@@H]4C(=O)N[C@](C)(c5nc6ccccc6c(=O)n54)N1[C@@H]23`, the Potency entry in test [1] and in test [2] was “inactive” throughout.
Consider `C[C@H](N)C(=O)N[C@@H](Cc1ccc(O)cc1)C(=O)N1CCC[C@H]1C(=O)NCC(=O)N[C@@H](CCCCN)C(=O)N[C@@H](Cc1ccccc1)C(N)=O`, for which the outcome in test [1] and in test [2] was “inactive [at 9.29 µM]” throughout.
On to `COc1cc2c3c(cc4ccccc4c3c1O)NC2=O`, for which the Potency entry in test [1] and in test [2] was “inactive” throughout.
For the compound `C[C@@H]1O[C@@H](O[C@H]2[C@@H]3C=CO[C@@H](O[C@@H]4O[C@H](CO)[C@@H](O)[C@H](O)[C@H]4O)[C@@H]3[C@@]3(CO)O[C@@H]23)[C@H](OC(=O)/C=C/c2ccccc2)[C@H](O)[C@H]1O`, the Potency entry in test [1] and in test [2] was “inactive” throughout.
`Cc1cc(OCc2nc(-c3ccccc3Cl)cs2)ccc1OCC(=O)O`: the Potency entry in test [1] and in test [2] was “inactive” each time.
With `COc1nc2sc(C(=O)NC3CC3)c(N)c2c(C)c1Cl`, the Potency entry in test [1] and in test [2] was “inactive” in each case.
As to `N#Cc1c(Oc2ccc(F)c(NC(=O)Cc3cccc(C(F)(F)F)c3)c2)ccc2nc(NC(=O)C3CC3)sc12`, the Potency was 6.51 µM (active) in test [1] and 7.31 µM (active) in test [2].
For `CC(=O)CC1CCC(C(C)C(=O)OCC(O)CO)O1` (centres undefined), in that order: “inactive” and “inactive”.
Turning to `CC(=O)OC1C(O)C2C(C)C3=CC(=O)OC3(O)CC2C2(C)CCCC(C)(CO)C12` (centres undefined), the Potency entry in test [1] and in test [2] was “inactive” in each case.
As to `Cc1ccc(Cc2c(C)nc3nc(SCC(=O)NCCN4CCNCC4)nn3c2C)cc1`, the Potency entry in test [1] and in test [2] was “inactive” each time.
On to `C[C@H](NC(c1cccc(C[P+](=O)O)c1)[C@H](C)O)c1ccc(Cl)c(Cl)c1` (some centres undefined), for which the Potency result in test [1] and in test [2] was “inactive” each time.
As to `C=CC(C)(C)c1[nH]c2cc3c(cc2c1CC1NC(=O)C2=CCCN2C1=O)C=CC(C)(C)O3` (centres undefined), the Potency entry in test [1] and in test [2] was “inactive” each time.
In the case of `C[C@@H]1O[C@@H](O[C@@H]2CO[C@@H](O[C@H]3CC[C@@]4(C)C(CC[C@]5(C)C4CC=C4[C@@H]6CC(C)(C)CC[C@]6(C(=O)O[C@@H]6O[C@H](CO)[C@@H](O)[C@H](O)[C@H]6O)CC[C@]45C)[C@]3(C)CO)[C@H](O)[C@H]2O[C@@H]2O[C@H](CO)[C@@H](O)[C@H](O)[C@H]2O)[C@H](O)[C@H](O)[C@H]1O` (some centres undefined), the outcome in test [1] is “inactive [at 9.29 µM]”. The activity change, negative = cytotoxicity in test [2] is 4.08% [at 9.29 µM].
`CC(C)=CC/C=C(\C)[C@H]1CC[C@]2(C)[C@@H]1[C@H](O)C[C@@H]1[C@@]3(C)CC[C@H](O)C(C)(C)[C@@H]3[C@@H](O[C@@H]3O[C@H](CO)[C@@H](O)[C@H](O)[C@H]3O)C[C@]12C`: the Potency entry in test [1] and in test [2] was “inactive” each time.
For `COc1ccc(N2CCOCC2)c2sc(NC(=O)N3CCC(C)(O)CC3)nc12`, the Potency result in test [1] and in test [2] was “inactive” throughout.
With `C=C(C)C(=O)O[C@H]1C[C@@](C)(O)C(=O)CC(O)/C(C)=C\[C@H]2OC(=O)C(=C)[C@H]12` (some centres undefined), the Potency result in test [1] and in test [2] was “inactive” throughout.
